Laboratory results taken from PubChem BioAssay (NCATS).
Several values for one entry are separate records, joined by “and”; a condition that tells them apart may be missing. Identical values can stand only once. Inconclusive results are not listed. Activity calls are given as the source filed them. Unless noted, calls come from the whole dose curve.

Assays:
[1] = molecular target: Bile acid receptor (Homo sapiens) (UniProt Q96RI1); assay: qHTS assay for small molecule antagonists of farnesoid X receptor signaling (AID 588526); note: % is set by controls: 0 for no effect and ±100 for the full control effect
Chain of Bile acid receptor (Homo sapiens) (Q96RI1 whole entry, looked up): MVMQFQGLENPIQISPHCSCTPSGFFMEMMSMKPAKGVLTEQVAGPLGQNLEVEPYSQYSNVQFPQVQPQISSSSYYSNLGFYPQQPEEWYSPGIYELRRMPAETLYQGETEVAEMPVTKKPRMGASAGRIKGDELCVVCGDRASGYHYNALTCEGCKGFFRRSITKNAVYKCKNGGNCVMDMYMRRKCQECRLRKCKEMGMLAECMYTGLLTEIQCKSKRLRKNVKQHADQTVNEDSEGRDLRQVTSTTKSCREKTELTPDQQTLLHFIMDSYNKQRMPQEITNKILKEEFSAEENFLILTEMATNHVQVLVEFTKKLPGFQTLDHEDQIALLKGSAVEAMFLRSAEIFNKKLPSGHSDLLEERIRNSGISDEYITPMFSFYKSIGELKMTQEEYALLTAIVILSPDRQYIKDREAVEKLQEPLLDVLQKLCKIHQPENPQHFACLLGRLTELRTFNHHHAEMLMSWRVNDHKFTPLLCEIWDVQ
Method in brief: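 Antagonist mode: titrated compounds tested against chenodeoxycholic acid stimulation (normalized to 50 uM CDCA and DMSO) in GeneBLAzer HEK293T cells for 16 h. Beta-lactamase read by CCF4 fluorescence; IC50 from Hill fits.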

[2] = molecular target: Glucocorticoid receptor (Homo sapiens) (UniProt P04150); assay: qHTS assay for small molecule agonists of glucocorticoid receptor signaling (AID 588532; active = well fitted curve in the direction sought with a large enough effect in the signal ratio, with a control signal flat; the % refers to the signal ratio;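 note: 100% = dexamethasone at 0.1 µM and 0% = DMSO only wells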); conditions: HeLa MMTV-bla, beta-lactamase ratio, agonist, 18 h; stronger effect = higher value; percent of dexamethasone control, DMSO zero
Chain of Glucocorticoid receptor (Homo sapiens) (P04150 whole entry, looked up): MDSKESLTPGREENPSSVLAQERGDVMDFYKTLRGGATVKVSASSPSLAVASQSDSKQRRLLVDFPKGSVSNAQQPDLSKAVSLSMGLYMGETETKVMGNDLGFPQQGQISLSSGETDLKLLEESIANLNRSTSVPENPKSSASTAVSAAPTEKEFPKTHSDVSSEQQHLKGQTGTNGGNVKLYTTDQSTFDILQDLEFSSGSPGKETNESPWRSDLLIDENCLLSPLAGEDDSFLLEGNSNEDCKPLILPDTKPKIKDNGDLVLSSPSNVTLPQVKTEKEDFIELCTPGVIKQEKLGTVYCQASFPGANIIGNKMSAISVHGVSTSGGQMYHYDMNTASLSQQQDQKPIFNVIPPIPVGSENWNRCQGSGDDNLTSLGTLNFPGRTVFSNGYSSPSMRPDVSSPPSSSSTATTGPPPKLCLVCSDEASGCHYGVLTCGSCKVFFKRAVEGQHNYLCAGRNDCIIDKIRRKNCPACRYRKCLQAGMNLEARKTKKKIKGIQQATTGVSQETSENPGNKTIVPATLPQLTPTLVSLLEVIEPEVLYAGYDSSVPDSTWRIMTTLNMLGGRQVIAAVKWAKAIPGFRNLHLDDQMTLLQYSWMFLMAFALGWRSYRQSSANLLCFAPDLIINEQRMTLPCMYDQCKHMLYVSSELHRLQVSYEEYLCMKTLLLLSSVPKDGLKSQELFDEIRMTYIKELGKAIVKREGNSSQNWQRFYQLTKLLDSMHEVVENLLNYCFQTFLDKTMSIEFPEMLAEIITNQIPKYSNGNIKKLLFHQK
Method in brief: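 Cells were plated and rested 3-5 h at 37 C, compounds were added in titration and incubated 18 h, then CCF4 substrate was loaded for 2 h at RT before reading blue/green fluorescence. EC50 came from Hill-equation fitting.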

[3] = molecular target: Glucocorticoid receptor (Homo sapiens) (UniProt P04150); assay: qHTS assay for small molecule antagonists of glucocorticoid receptor signaling (AID 588533; active = well fitted inhibition curve with a large enough effect in the signal ratio, with a control signal flat, not every such curve was filed as active; the % refers to the signal ratio; note: % is set by controls: 0 for no effect and ±100 for the full control effect)
Method in brief: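 Antagonist-mode qHTS: compound titrations added to GRE-bla HeLa cells, then dexamethasone 2 nM final; 18 h, 37 C. CCF4 FRET fluorescence normalized to dexamethasone and DMSO; IC50 from Hill fit.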

[4] = molecular target: Peroxisome proliferator-activated receptor gamma (Homo sapiens) (UniProt P37231); assay: qHTS assay for small molecule agonists of peroxisome proliferator-activated receptor gamma signaling (AID 588536; active = well fitted curve in the direction sought with a large enough effect in the signal ratio, with a control signal flat, not every such curve was filed as active; the % refers to the signal ratio;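 note: 0% = DMSO basal wells and 100% = rosiglitazone at 2 µM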)
Method in brief: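 GeneBLAzer PPAR-gamma-UAS-bla HEK293 cells in 1% charcoal/dextran-treated FBS medium were treated 16 h at 37 C with compounds. Beta-lactamase activity was read by CCF4 ratio (460/530 nm). Response was normalized to 2 uM rosiglitazone (100%) and DMSO, then Hill-fitted for EC50 and efficacy.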

[5] = molecular target: Peroxisome proliferator-activated receptor gamma (Homo sapiens) (UniProt P37231); assay: qHTS assay for small molecule antagonists of peroxisome proliferator-activated receptor gamma signaling (AID 588537; active = well fitted inhibition curve with a large enough effect in the signal ratio, with a control signal flat, not every such curve was filed as active; the % refers to the signal ratio;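 note: reporter cells co-stimulated with 50 nM rosiglitazone agonist during compound treatment; % of control where 0% means no effect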)
Method in brief: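 PPARγ-UAS-bla HEK293 cells (3000/well) in 1% charcoal/dextran-stripped FBS are treated with compound, then stimulated with 50 nM rosiglitazone for 16 h at 37 °C. Read-out is CCF4 β-lactamase fluorescence after 2 h at RT. IC50 comes from Hill fits normalised to rosiglitazone and DMSO.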

[6] = molecular target: Vitamin D3 receptor (Homo sapiens) (UniProt P11473); assay: qHTS assay for small molecule antagonists of vitamin D receptor signaling (AID 588541);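 note: receptor activated by calcitriol during compound treatment; series mostly up to about 77 µM; % is set by controls: 0 for no effect and ±100 for the full control effect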
Chain of Vitamin D3 receptor (Homo sapiens) (P11473 whole entry, looked up): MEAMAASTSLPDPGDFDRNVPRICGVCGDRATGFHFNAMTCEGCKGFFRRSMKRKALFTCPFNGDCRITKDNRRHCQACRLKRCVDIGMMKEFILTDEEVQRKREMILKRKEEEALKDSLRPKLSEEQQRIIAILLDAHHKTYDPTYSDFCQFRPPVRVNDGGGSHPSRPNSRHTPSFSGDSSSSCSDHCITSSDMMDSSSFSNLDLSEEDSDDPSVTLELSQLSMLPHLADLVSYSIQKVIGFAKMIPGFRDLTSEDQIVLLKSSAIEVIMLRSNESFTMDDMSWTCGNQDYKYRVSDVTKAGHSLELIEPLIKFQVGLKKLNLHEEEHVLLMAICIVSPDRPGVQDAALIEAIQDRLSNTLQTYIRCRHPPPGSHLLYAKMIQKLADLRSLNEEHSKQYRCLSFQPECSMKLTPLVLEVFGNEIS
Method in brief: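 VDR-UAS-bla HEK293T cells in 2% charcoal-stripped FBS were stimulated with 1-alpha,25-dihydroxyvitamin D3 (3 nM final) plus compound for 16 h at 37 C. The beta-lactamase CCF4 readout was normalized to 50 nM agonist and DMSO, and Hill fits gave IC50.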

[7] = molecular target: Vitamin D3 receptor (Homo sapiens) (UniProt P11473); assay: qHTS assay for small molecule agonists of vitamin D receptor signaling (AID 588543);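 note: 0% = DMSO basal and 100% = reference agonist control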
Method in brief: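 Measured: β-lactamase reporter activity (CCF4, 405 nm excitation, 460/530 nm emission) in HEK293T VDR-UAS-bla cells after 16 h compound exposure at 37 °C. Normalization against 50 nM 1α,25-dihydroxyvitamin D3 and DMSO; Hill-fit EC50.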

[8] = qHTS assay for small molecule agonists of retinoid X receptor alpha signaling (AID 588544); conditions: HEK293T RXRa-UAS-bla, beta-lactamase reporter, 18 h; 530 nm emission;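 for activation: 0% = DMSO basal wells and 100% = reference agonist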
[9] = molecular target: Retinoic acid receptor RXR-alpha (Homo sapiens) (UniProt P19793); assay: as above
Chain of Retinoic acid receptor RXR-alpha (Homo sapiens) (P19793 whole entry, looked up): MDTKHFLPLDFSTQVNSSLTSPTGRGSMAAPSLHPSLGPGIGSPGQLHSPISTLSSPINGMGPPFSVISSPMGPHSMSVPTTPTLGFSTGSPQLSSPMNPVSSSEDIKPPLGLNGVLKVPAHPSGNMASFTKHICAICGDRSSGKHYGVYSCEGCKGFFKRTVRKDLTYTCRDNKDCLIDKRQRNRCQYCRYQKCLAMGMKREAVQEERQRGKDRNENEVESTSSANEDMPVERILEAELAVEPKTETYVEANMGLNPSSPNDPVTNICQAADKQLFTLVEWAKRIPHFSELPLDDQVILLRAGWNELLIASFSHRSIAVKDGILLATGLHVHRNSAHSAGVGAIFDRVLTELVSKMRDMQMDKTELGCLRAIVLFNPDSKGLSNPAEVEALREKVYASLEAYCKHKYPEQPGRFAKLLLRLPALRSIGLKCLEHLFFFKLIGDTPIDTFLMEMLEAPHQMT

[10] = molecular target: Thyroid hormone receptor beta (Homo sapiens) (UniProt P10828); assay: qHTS assay for small molecule agonists of thyroid hormone receptor beta signaling (AID 588545)
Method in brief: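 HEK 293 TR-UAS-bla; agonist mode; 18 hrs, 37 C; CCF4, ex 405/em 460 and 530 nm; norm. T3 10 nM = 100%, DMSO = 0%; Hill fit → EC50, efficacy.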

[11] = qHTS assay for small molecule antagonists of retinoid X receptor alpha signaling (AID 588546; active = well fitted inhibition curve with a large enough effect in the signal ratio, with a control signal flat, not every such curve was filed as active; the % refers to the signal ratio;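 note: cells stimulated with 9-cis-retinoic acid as agonist; % is set by controls: 0 for no effect and ±100 for the full control effect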); conditions: HEK293T RXRa-UAS-bla, beta-lactamase ratio, antagonist mode; measured here: W530 green channel, cytotoxicity proxy
Method in brief: (§1)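 Beta-lactamase reporter inhibition, read as CCF4 fluorescence ratio (ex 405, em 460/530 nm) after 2 h at RT. HEK293T UAS-bla cells, 2500/well, were stimulated with 9-cis-RA at 500 or 100 nM final alongside test compound for 18 h at 37 C.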

[12] = molecular target: Retinoic acid receptor RXR-alpha (Homo sapiens) (UniProt P19793); assay: as above; conditions: HEK293T RXRa-UAS-bla, beta-lactamase ratio, antagonist mode
Method in brief: as §1

[13] = molecular target: Thyroid hormone receptor beta (Homo sapiens) (UniProt P10828); assay: qHTS assay for small molecule antagonists of thyroid hormone receptor beta signaling (AID 588547; active = well fitted inhibition curve with a large enough effect in the signal ratio, with a control signal flat, not every such curve was filed as active; the % refers to the signal ratio); conditions: TR-UAS-bla HEK293, beta-lactamase ratio, antagonist mode, 18 h
Method in brief: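 TR-UAS-bla GripTite HEK293 cells in 2% charcoal/dextran FBS medium; compounds 0.59 nM to 92 uM with T3 at 0.4nM final, 18 h at 37 C. Beta-lactamase read by CCF4 fluorescence (460/530 nm); Hill fits gave IC50 and efficacy.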

[14] = molecular target: Voltage-gated inwardly rectifying potassium channel KCNH2 (Homo sapiens) (UniProt Q12809); assay: qHTS Assay for Small Molecule Inhibitors of the Human hERG Channel Activity (AID 588834; active = well fitted curve in the direction sought with a large enough effect; an effect the other way counts as inactive or inconclusive;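 note: top concentration of the series differs between compounds; % is set by controls: 0 for no effect and ±100 for the full control effect; lower thallium flux fluorescence means stronger hERG block; nearly all actives have a fitted effect of over 50% in size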)
Chain of Voltage-gated inwardly rectifying potassium channel KCNH2 (Homo sapiens) (Q12809 whole entry, looked up): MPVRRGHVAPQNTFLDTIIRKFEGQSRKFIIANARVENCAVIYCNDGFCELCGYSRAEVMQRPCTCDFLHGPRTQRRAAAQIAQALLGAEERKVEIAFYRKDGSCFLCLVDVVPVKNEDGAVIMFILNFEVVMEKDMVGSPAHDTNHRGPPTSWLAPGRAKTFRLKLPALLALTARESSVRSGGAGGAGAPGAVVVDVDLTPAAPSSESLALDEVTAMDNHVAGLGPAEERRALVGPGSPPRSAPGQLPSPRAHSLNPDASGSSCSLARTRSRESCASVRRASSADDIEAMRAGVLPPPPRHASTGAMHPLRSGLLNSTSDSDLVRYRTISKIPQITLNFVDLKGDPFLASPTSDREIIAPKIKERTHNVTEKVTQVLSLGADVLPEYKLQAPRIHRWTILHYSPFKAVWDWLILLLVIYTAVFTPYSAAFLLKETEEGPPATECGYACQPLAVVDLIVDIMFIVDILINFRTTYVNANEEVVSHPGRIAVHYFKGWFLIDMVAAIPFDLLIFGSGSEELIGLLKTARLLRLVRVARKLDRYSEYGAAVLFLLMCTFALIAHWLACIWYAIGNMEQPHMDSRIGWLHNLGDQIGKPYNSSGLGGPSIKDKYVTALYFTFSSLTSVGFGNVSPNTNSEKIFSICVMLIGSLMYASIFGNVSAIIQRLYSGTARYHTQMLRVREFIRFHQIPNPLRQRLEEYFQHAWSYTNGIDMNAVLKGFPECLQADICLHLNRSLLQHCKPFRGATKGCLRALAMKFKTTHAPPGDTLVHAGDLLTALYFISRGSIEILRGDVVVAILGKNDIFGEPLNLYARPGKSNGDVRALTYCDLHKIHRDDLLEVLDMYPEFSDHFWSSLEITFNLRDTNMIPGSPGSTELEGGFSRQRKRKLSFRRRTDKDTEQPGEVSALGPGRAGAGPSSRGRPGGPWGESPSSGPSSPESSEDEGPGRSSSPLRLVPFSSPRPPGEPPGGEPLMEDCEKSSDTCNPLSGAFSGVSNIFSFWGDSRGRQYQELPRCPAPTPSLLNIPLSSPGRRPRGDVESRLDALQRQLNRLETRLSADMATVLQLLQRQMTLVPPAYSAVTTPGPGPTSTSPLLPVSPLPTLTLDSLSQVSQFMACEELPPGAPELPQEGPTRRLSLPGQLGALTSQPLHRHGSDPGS
Method in brief: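 Blockade is seen as reduced FluxOR thallium-flux fluorescence in U2OS cells expressing hERG from a BacMam construct, in Opti-MEM with 2% FCS. Concentration-response data fitted to the Hill equation for AC50.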

[15] = molecular target: Luciferin 4-monooxygenase (Photinus pyralis) (UniProt P08659); assay: Biochemical firefly luciferase enzyme assay for NPC (AID 624030; active = well fitted curve in the direction sought with a large enough effect; an effect the other way counts as inactive or inconclusive;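 note: purified P. pyralis luciferase at 10 nM with luciferin and ATP substrate; series mostly up to about 59 µM; 0% = DMSO and -100% = full luciferase inhibition by PTC124 control; nearly all actives have a fitted effect of over 70% in size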)
Method in brief: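 Purified P. pyralis luciferase at 10 nM in 50 mM Tris Acetate (final), luminescence read within 5 minutes of enzyme addition to compounds. Activity normalised to PTC124 versus DMSO; concentration-response curves classed by r2, magnitude and activity.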

[16] = S16 Schwann cell viability assay (CellTiter-Glo assay) (AID 624031; active = well fitted curve in the direction sought with a large enough effect; an effect the other way counts as inactive or inconclusive;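 note: native untransfected S16 rat Schwann cells; cellular ATP luminescence as a viability measure; series mostly up to about 58 µM; plate controls were DMSO-treated cells for no effect and cell-free wells for full effect; nearly all actives have a fitted effect of over 70% in size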)
Method in brief: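 Parental S16 cells, 24 h compound, 37 °C. ATP-luminescence viability; DMSO = 0% activity, empty wells as reference; curves classified by fit quality and efficacy.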

[17] = molecular target: Androgen receptor (Homo sapiens) (UniProt P10275); assay: qHTS assay for small molecule antagonists of androgen receptor signaling (AID 588516; active = well fitted curve in the direction sought with a large enough effect in the signal ratio, with a control signal flat, not every such curve was filed as active; the % refers to the signal ratio; note: % is set by controls: 0 for no effect and ±100 for the full control effect)
Chain of Androgen receptor (Homo sapiens) (P10275 whole entry, looked up): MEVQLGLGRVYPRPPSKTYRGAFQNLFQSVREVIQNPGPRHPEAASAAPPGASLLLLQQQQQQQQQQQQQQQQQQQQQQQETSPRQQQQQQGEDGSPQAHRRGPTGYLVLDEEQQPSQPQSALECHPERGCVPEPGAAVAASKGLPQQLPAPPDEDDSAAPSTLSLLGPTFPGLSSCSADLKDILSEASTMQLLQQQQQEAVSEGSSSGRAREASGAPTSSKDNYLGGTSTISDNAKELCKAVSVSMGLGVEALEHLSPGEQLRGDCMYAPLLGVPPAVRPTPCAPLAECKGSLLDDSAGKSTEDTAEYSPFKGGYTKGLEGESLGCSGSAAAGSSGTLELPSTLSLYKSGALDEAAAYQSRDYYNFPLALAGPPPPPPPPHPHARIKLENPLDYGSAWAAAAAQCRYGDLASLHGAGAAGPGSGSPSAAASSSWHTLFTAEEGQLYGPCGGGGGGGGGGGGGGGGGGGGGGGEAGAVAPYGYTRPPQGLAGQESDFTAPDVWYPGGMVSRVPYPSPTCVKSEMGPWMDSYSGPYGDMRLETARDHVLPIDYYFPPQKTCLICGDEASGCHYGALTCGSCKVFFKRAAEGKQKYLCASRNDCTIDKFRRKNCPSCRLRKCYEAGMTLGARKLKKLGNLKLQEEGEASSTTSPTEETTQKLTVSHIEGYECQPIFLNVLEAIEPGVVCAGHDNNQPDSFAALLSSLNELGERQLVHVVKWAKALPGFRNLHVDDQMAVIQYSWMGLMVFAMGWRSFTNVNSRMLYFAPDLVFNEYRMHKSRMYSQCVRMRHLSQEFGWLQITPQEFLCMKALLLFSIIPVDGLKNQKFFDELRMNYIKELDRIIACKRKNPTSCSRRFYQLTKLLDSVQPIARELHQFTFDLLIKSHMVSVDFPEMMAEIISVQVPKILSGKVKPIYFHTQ
Method in brief: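 Compounds tested in titration against 10 nM R1881 in AR-responsive bla reporter HEK 293 cells; CCF4 fluorescence (460/530 nm) after 16 h exposure gave IC50 and efficacy.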

[18] = molecular target: Androgen receptor (Homo sapiens) (UniProt P10275); assay: qHTS assay for small molecule agonists of androgen receptor signaling (AID 588515; active = well fitted curve in the direction sought with a large enough effect in the signal ratio, with a control signal flat; the % refers to the signal ratio; note: % is set by controls: 0 for no effect and ±100 for the full control effect); conditions: AR-UAS-bla HEK293, beta-lactamase ratio, agonist 16 h; stronger effect = higher value
Method in brief: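 EC50 and efficacy came from Hill fits of titrations (up to 92 uM) normalized to 30 nM R1881 as 100% and DMSO as 0%. Compound exposure was 16 h at 37 C on AR-UAS-bla HEK293 cells, with a 405/460/530 nm CCF4 fluorescence read.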

[19] = qHTS assay for small molecule antagonists of peroxisome proliferator-activated receptor delta signaling (AID 588535; active = well fitted inhibition curve with a large enough effect in the signal ratio, with a control signal flat, not every such curve was filed as active; the % refers to the signal ratio;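 for max response: cells co-treated with a PPAR-delta agonist as stimulator during compound exposure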); conditions: HEK293T PPARd-UAS-bla, beta-lactamase FRET ratio, 18 h; 460 nm channel
Method in brief: (§2)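 Antagonist-mode beta-lactamase reporter (GeneBLAzer PPAR-delta-UAS-bla) in HEK293T cells, 2% charcoal/dextran FBS, 4000 cells/well. Compound titrations, 18 h at 37 C; CCF4 ratio read, IC50 and efficacy from Hill fits.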

[20] = molecular target: Peroxisome proliferator-activated receptor delta (Homo sapiens) (UniProt Q03181); assay: as above
Chain of Peroxisome proliferator-activated receptor delta (Homo sapiens) (Q03181 whole entry, looked up): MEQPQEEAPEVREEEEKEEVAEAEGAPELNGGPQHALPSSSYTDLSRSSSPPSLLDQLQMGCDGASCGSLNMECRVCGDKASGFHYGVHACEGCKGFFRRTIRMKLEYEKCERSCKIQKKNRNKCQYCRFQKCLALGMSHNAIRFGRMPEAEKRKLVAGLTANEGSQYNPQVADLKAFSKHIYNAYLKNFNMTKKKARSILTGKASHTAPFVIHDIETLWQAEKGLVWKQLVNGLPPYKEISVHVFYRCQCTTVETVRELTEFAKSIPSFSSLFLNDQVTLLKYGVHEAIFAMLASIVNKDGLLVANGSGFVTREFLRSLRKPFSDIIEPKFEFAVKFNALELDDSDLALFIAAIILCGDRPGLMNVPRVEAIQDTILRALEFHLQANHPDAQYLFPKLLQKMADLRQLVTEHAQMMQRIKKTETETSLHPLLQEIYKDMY
Method in brief: as §2

NS(=O)(=O)c1cc2c(cc1Cl)NCNS2(=O)=O
-4.08% and -3.49%: max response [11]
1.78% and -10.2%: max response [8]
inactive: Potency [1] | activation [2] -0.573% | Potency [3] | outcome [4] | Potency [5] | outcome [6] | outcome [7] | outcome [9] | outcome [10] | max response [12] 11.3% and 4.53% | activity change % (negative = inhibition) [13] -1.87% and 13.1% | Potency [14] | Potency [15] | Potency [16]

CN(C)CCOC(c1ccccc1)c1ccccc1
inactive: outcome [17] | activation [2] -3.72% | Potency [3] | activity change % (negative = inhibition) [13] -3.52% | Potency [16]

Cn1c(=O)c2[nH]cnc2n(C)c1=O
-12.6%: max response [8]
-3.21%: max response [11]
inactive: Potency [1] | outcome [4] | outcome [9] | outcome [10] | max response [12] -6.35% | activity change % (negative = inhibition) [13] -10.4% | Potency [15] | Potency [16]

CC(C)C(=O)Nc1ccc([N+](=O)[O-])c(C(F)(F)F)c1
inactive: Potency [1] | outcome [4] | Potency [5] | outcome [10] | max response [12] -17.5% and 1.97% | activity change % (negative = inhibition) [13] -0.269% and 16% | Potency [14] | Potency [15] | Potency [16]
2.09% and 2.52%: max response [11]

CCC1(c2ccccc2)C(=O)NCNC1=O
-5.6% and -16.4%: max response [11]
inactive: Potency [1] | activation [2] -1.52% and -4.43% | Potency [3] | outcome [4] | Potency [5] | outcome [6] | outcome [7] | outcome [9] | outcome [10] | max response [12] 16.1% and -15.5% | activity change % (negative = inhibition) [13] -16.1% | Potency [15] | Potency [16]
-2.48% and -11.6%: max response [8]

CC(C)(Oc1ccc(C2CC2(Cl)Cl)cc1)C(=O)O (centres undefined)
inactive: activation [18] -8.82% | outcome [17] | activation [2] -2.49% | Potency [3] | outcome [20] | Potency [5] | outcome [6] | outcome [7] | outcome [10] | max response [12] -27.6% | activity change % (negative = inhibition) [13] -9.34% | Potency [15] | Potency [16]
-19.7%: max response [19]
3.34%: max response [11]

Nc1ccn([C@H]2CC[C@@H](CO)O2)c(=O)n1
-2.4% and 34.8%: max response [19]
-1.8% and -6%: max response [11]
inactive: outcome [20] | outcome [4] | Potency [5] | outcome [9] | outcome [10] | max response [12] -7.58% and 1.21% | activity change % (negative = inhibition) [13] 1.36% and 5.95% | Potency [15]
-7.85% and -11%: max response [8]

CC(COc1ccccc1)N(CCCl)Cc1ccccc1 (centres undefined)
9.59% and -12.9%: max response [11]
inactive: Potency [3] | outcome [4] | outcome [6] | outcome [7] | outcome [9] | outcome [10] | max response [12] 13.6% and -11.7% | activity change % (negative = inhibition) [13] -2.59% and 11.4% | Potency [15] | Potency [16]
23% and 19%: max response [8]
